Each structure is given as a SMILES string. Hit rate of the full screen: of about 50,000 compounds, about 800 (1.6%) showed an effect of 50% or more. The entries come from a sample that favours strong results as a whole.

The target of this assay is Bcl-2-like protein 10 (Homo sapiens) (UniProt Q9HD36). The assay is described as follows: Phenotype converters, Bcl-B/TR3 peptide binding displacement, primary biochemical FP (AID 1240).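 Note: 0% = Bcl-B with tracer peptide and DMSO and 100% = tracer peptide lacking Bcl-B.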 To be noted: GST-Bcl-B / FITC-TR3 peptide fluorescence polarization; stronger effect = higher value; compound at 3.75 mg/L. (In general: Fluorescence polarisation rises when a labelled molecule tumbles more slowly, as on binding a larger partner.)
Sequence of Bcl-2-like protein 10 (Homo sapiens) (Q9HD36 whole entry, looked up): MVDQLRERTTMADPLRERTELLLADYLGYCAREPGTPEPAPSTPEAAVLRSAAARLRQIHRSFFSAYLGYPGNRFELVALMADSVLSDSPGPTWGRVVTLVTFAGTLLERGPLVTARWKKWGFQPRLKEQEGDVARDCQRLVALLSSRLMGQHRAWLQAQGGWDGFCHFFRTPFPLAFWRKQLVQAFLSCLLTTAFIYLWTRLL
Turning to `CCCOc1ccc(N2C(=O)C3C4C=CC(C4=C(C)C)C3C2=O)cc1` (stereo not drawn), the displacement was 9.9%.

For `COC(=O)c1cc(-c2ccc(OC)cc2)nc2ccc(Br)cc12`, the displacement came out at -4.1%.

`COc1ccc(Oc2coc3cc(OC(C)=O)ccc3c2=O)cc1`: the displacement is 11.2%.

Regarding `COc1cccc(Nc2nc(-c3ccc(S(=O)(=O)N4CCOCC4)cc3)cs2)c1`, the displacement stood at 10.4%.

`Clc1ccc(-c2ccc(/C=C\c3nc4ccccc4o3)o2)cc1`: the displacement worked out at 95.3%.

In the case of `O=C1NC(=O)N(c2ccccc2)C(=O)/C1=C\c1ccc(-c2ccccc2[N+](=O)[O-])o1`, the displacement was 2.7%.

As to `Cc1ccc(C)c(NC(=O)C2C3C4CCC(C4)C23)c1` (stereo not drawn), the displacement is -7.2%.

For the compound `COc1ccc(/C=C2/SC(NC(C)=O)=NC2=O)c(OC)c1`, the displacement stood at 133%.

Regarding `O=C1/C(=C/c2cccc([N+](=O)[O-])c2)SC(=S)N1C1CCS(=O)(=O)C1` (stereo not drawn), the displacement is 2.2%.

Consider `COc1ccc(N(CC(=O)Nc2ccccc2C)S(C)(=O)=O)cc1Cl`, for which the displacement is -10.4%.

Turning to `Cc1cc(N2C(=O)NC(=O)/C(=C\c3ccc(N4CCOCC4)o3)C2=O)ccc1Br`, the displacement was -33.9%.

Turning to `Cc1occc1C(=O)N/N=C/c1ccccc1`, the displacement is 4.2%.

As for `CC1=Nc2ccccc2/C1=C\c1c(O)n(-c2ccccc2)c(=O)[nH]c1=O`, the displacement was -3.1%.

As to `O=C1NC(=O)N(c2ccccc2)C(=O)/C1=C\c1ccc(-c2ccc([N+](=O)[O-])cc2Cl)o1`, the displacement turned out to be 11.5%.

As to `Cc1c(Cl)cccc1-c1ccc(/C=N/N=C2\NC(=O)CS2)o1`, the displacement turned out to be 133%.

As to `O=c1[nH]c(=O)n(-c2ccc(Br)cc2)c(O)c1C=C1C=CC=N1`, the displacement is 123%.

On to `COCCNC(=O)c1nn2c(C(F)(F)F)cc(-c3ccc(OC)c(OC)c3)nc2c1Cl`, for which the displacement came out at 155%.

For `COc1cc(/C=C2/SC(=S)N(c3ccccc3)C2=O)ccc1OC(=O)c1ccc(F)cc1`, the displacement stood at 4.7%.

With `Cn1nnnc1SCC(=O)Nc1ccccc1`, the displacement is 4.1%.

With `Cc1nc(C)c(/C(O)=C/c2nc3ccc([N+](=O)[O-])cc3oc2=O)s1`, the displacement is -12%.

With `Nc1ccc2[nH]nc3c2c1C(=O)c1ccccc1-3`, the displacement stood at 104%.

For the compound `N#C/C(=C\c1ccc(-c2ccc(Cl)cc2)o1)C(=O)Nc1ccccc1O`, the displacement came out at -1%.

Regarding `CC(C)COc1ccc(C(=O)Nc2ccc(Cl)cc2)cc1`, the displacement came to 13.1%.

With `COc1ccc(/C=C2/SC(=O)NC2=O)c(OC)c1`, the displacement came to 4.9%.

For the compound `COC(=O)C1=C(C)N(c2cc(C)cc(C)c2)/C(=C\c2sccc2C)C1=O`, the displacement was 27%.

On to `Cc1cccc(NC(=O)COc2ccccc2)n1`, for which the displacement is 13.2%.

Turning to `CC1(C)CC(=O)c2cnc(NC(=O)Cc3ccc(Cl)cc3)nc2C1`, the displacement was -0.2%.

As to `O=C(Nc1ccccc1[N+](=O)[O-])c1ccccc1Cl`, the displacement came to 8.4%.

Consider `O=C(COc1ccc(Cl)cc1Br)Nc1ccc2c(c1)OCCO2`, for which the displacement is 1.8%.

For `O=C(Cn1cc(/C=C2\NC(=S)NC2=O)c2ccccc21)Nc1ccccc1`, the displacement was -41.9%.

For the compound `CCOc1cc(/C=C2\SC(=S)NC2=O)ccc1OCc1c(C)no[n+]1[O-]`, the displacement worked out at 117%.

Take `CN1CCN(CC(=O)N2CCn3c4c(c5cc(C6CCCCC6)ccc53)CCCC42)CC1` (stereo not drawn): the displacement was determined as 60.9%.

As for `Cc1c(Cl)cccc1-c1ccc(/C=C/c2cc(C(F)(F)F)[nH]c(=O)n2)o1`, the displacement worked out at -60.9%.

`O=C(Nc1ccc2oc(-c3ccncc3)nc2c1)c1cccnc1`: the displacement came to 61.6%.

Turning to `CCOc1cc(/C=C2\C=C(c3ccc(OC)cc3)OC2=O)ccc1OC(C)=O`, the displacement is 92.4%.

For `Nc1cc(-c2ccc(Br)cc2)nn1Cc1ccc(Cl)cc1`, the displacement was determined as -1.3%.

Turning to `O=C(O)CCC(=O)Nc1ccc(S(=O)(=O)N2CCCCCC2)cc1`, the displacement came to 3%.

In the case of `Cc1ccc(-c2ccccc2)n1-c1ccccc1C(=O)O`, the displacement was 86.8%.

Take `COc1ccc2c(c1)C1C=CCC1C(c1ccc([N+](=O)[O-])cc1)N2` (stereo not drawn): the displacement is -0.8%.

As to `COc1ccc(OC)c(CN2CCN(S(C)(=O)=O)CC2)c1`, the displacement was -14%.

In the case of `O=C1CC(N2CCN(c3ccccc3)CC2)C(=O)N1c1ccc(I)cc1` (stereo not drawn), the displacement was determined as -0.8%.

Take `Cc1cc(C)cc(N2C(=O)NC(=O)/C(=C\c3ccc(Cl)cc3)C2=O)c1`: the displacement amounted to 16.4%.

On to `O=c1/c(=C\c2ccc(OCc3ccc([N+](=O)[O-])cc3)cc2)sc2nc3ccccc3n12`, for which the displacement was 4.5%.

Regarding `Cc1occc1C(=O)NC1CCCCCC1`, the displacement is -13.4%.

For the compound `N#C/C(=C(/O)C(Cl)(Cl)Cl)c1nc2ccccc2[nH]1`, the displacement was -5.5%.

Consider `O=C1/C(=C\c2cccc(C(F)(F)F)c2)SC(=S)N1Cc1ccccc1`, for which the displacement worked out at 11%.

As to `O=C1NC(=O)N(c2ccccc2)C(=O)/C1=C\c1ccc(Cl)cc1`, the displacement turned out to be 1.4%.

Consider `O=C1OC(c2ccc(F)cc2)=N/C1=C\c1ccc2c(c1)OCO2`, for which the displacement is 15.9%.

For `COc1cc(OC)c(OC)cc1/C=C/c1cc(C(F)(F)F)[nH]c(=O)n1`, the displacement was determined as 7.5%.

Take `CCOC(=O)C1=C(C)N=c2s/c(=C\c3cc(Br)c(O)c(OC)c3)c(=O)n2C1c1ccc(OC)c(OC)c1` (stereo not drawn): the displacement was -85.1%.

Take `O=C(CC1S/C(=N\N=C\c2ccco2)NC1=O)Nc1ccc(C(=O)O)cc1` (stereo not drawn): the displacement was -0.3%.

As to `O=c1[nH]c(=S)[nH]c2c1C1(CCCC1)Cc1ccccc1-2`, the displacement came out at -4.2%.

`O=C(O)c1ccc2c(c1)C(=O)N(c1ccc(-c3nnc(-c4ccccc4)o3)cc1)C2=O`: the displacement was 9%.

Consider `O=C(/C=C/c1cccc(C(F)(F)F)c1)Nc1ccccc1[N+](=O)[O-]`, for which the displacement was 7%.

`O=c1oc2ccccc2cc1-c1nc(-c2ccc(Cl)c(Cl)c2)cs1`: the displacement is 61.2%.

Consider `COc1cc(C=C2C(=O)c3ccccc3C2=O)ccc1OCc1ccc(I)cc1`, for which the displacement amounted to -11.5%.

As to `CCOc1ccc(C(=O)Nc2cccc(C(F)(F)F)c2)cc1Cl`, the displacement was -12%.

Take `CCCCN1C(=O)/C(=C/C=C/c2ccccc2)SC1=S`: the displacement amounted to -0.6%.

Source of the values: PubChem BioAssay AID1240 (Sanford-Burnham Center for Chemical Genomics, 2008).
